# High-throughput results: PubChem, National Center for Advancing Translational Sciences (NCATS)
# Sampled rows, rich in hits. Any-hit rate of the full collection: about 18%.
# HepG2 tox – qHTS for Inhibitors of TGF-b: Cytotox Counterscreen; HepG2 CAGA-GFP viability, ATP luminescence, 18 h; Potency, µM (doses to about 46.1 µM), inactives show at the highest dose activity change, negative = cytotoxicity, hits mostly cytotoxic; 410,000 tested, 0.76% active; further: potency means the concentration at half of the fitted maximal effect
#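 CellTiter-Glo luminescence gave cytotoxicity after 18 hours at 37 degrees C. The cells were HepG2 CAGA-GFP in 1% FBS DMEM, stimulated with 500 pg/mL TGF-beta after compound addition. %Activity was normalised to no-cell wells (complete cell-killing) and DMSO (no toxicity), and curves were fitted and classified.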
# TDP1 cell noCPT – qHTS for Inhibitors of human tyrosyl-DNA phosphodiesterase 1 (TDP1): qHTS in cells in absence of CPT | DT40 Tdp1-/- hTDP1 cells, no CPT, ATP luminescence, 48 h | Potency, µM (top dose mostly 46.2 µM), for inactives: at the top dose activity change, negative = growth inhibition, most hits filed as inhibitors | 420,000 tested, 15% active; further: potency means the concentration at half of the fitted maximal effect; on the % scale 0 is the no-effect control and ±100 the full control effect; nearly all actives have a fitted effect of over 55% in size
#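 Compound effects on proliferation are scored in DT40 Tdp1-/-;hTDP1 cells in the absence of CPT. ATP levels (CellTiter-Glo luminescence) are recorded after a ≥48 hr, 37 °C incubation.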
# TGFb SMAD3 inh – qHTS for Inhibitors of TGF-b | HepG2 CAGA-GFP TGF-b/SMAD3 reporter, GFP fluorescence, 18 h; TGF-beta stimulated, 500 pg/mL final | Potency, µM (titrated, usually from 46.1 µM), without a hit: top-dose activity, negative = inhibition, actives largely listed as inhibitors | 410,000 tested, 1.2% active; further: potency means the concentration at half of the fitted maximal effect; on the % scale 0 is the no-effect control and ±100 the full control effect; nearly all actives have a fitted effect of over 65% in size
#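 Smad-responsive CAGA-GFP expression was quantified in HEPG2 cells exposed to compounds and 500 pg/mL final TGF-beta for 18 h at 37 degrees C; unstimulated wells defined full inhibition.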
# DT40 TDP1 CPT – qHTS for Inhibitors of human tyrosyl-DNA phosphodiesterase 1 (TDP1): qHTS in cells in presence of CPT; Potency, µM (top dose mostly 46.2 µM), inactives show at the highest dose activity change, negative = growth inhibition, hits mostly inhibitors; 420,000 tested, 12% active; AID 686979, 2013; chicken DT40 Tdp1-/-;hTDP1 cells + 20 nM CPT, ATP luminescence, 48 h; further: potency means the concentration at half of the fitted maximal effect; on the % scale 0 is the no-effect control and ±100 the full control effect; nearly all actives have a fitted effect of over 55% in size
#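 Chicken DT40 Tdp1-/- cells complemented with human TDP1, 400 cells/well, exposed to compounds plus 20 nM camptothecin for at least 48 h at 37 C; viability read as ATP content by CellTiter-Glo luminescence.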
# IL-1B inflam inh – qHTS for Inhibitors of Inflammasome Signaling: IL-1-beta AlphaLISA Primary Screen; THP-1 LPS/ATP IL-1B secretion, AlphaLISA, 16 h; active compounds read low; activity change, % at 57.5 µM; 360,000 tested, 4.7% active; AID 743279, 2014; in the data active means activity change below about -50%; inconclusive means mostly about -30% to -49%; further: on the % scale 0 is the no-effect control and ±100 the full control effect
#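 Secreted IL-1B measured by AlphaLISA bead assay after 16 h compound exposure of THP-1 cells; compounds (final up to 57.5 uM) added 1 h before LPS (250 ng/mL) and ATP (1.25 mM) stimulation; lower signal means less secretion.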
# TDP1 block – qHTS Assay for Inhibitors of Tyrosyl-DNA Phosphodiesterase (TDP1). recombinant TDP1, AlphaScreen DNA substrate cleavage. Potency, µM (titrated, usually from 130 µM), without a hit: at the highest dose activity change, negative = inhibition, hits mostly inhibitors. 350,000 tested, 0.28% active; further: potency means the concentration at half of the fitted maximal effect; on the % scale 0 is the no-effect control and ±100 the full control effect; nearly all actives have a fitted effect of over 40% in size
# Target sequence (Q9NUW8 whole entry, looked up): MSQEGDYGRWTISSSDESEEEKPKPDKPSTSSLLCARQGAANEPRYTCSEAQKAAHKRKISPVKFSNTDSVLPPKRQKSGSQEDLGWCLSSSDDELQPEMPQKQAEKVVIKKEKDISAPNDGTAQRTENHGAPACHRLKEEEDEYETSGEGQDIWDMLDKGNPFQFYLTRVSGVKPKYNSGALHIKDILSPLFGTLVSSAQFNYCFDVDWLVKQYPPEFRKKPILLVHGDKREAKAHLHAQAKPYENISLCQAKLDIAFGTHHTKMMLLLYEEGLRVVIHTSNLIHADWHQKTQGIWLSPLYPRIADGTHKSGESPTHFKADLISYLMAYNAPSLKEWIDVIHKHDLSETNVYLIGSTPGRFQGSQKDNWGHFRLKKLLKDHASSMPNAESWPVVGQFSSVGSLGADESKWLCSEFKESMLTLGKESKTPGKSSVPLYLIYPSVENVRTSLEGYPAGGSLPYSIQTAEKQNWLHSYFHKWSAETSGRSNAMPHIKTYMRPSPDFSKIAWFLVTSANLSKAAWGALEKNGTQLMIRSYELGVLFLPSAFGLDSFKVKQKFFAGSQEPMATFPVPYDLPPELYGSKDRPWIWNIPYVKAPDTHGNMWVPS
#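 E. coli-derived human Tdp1, 1 nM final. Cpd preinc 15 min RT; substrate 15 nM final, 5 min RT; AS bead mix 10 ug/ml final, 10 min RT. Signal loss = tyrosine-FITC cleavage. No-enzyme wells = max signal.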
# Numbers without * were called inactive; ? = inconclusive; . = no result shown; [ ] = another dose, or the depositor's remark. Unless noted, the call rests on the fitted dose curve; in most records, active means well fitted curve in the direction sought with a large enough effect; inconclusive means small, poorly fitted or top-dose-only effect, or another doubt; inactive means no such curve, though single readings can be large; an effect the other way counts as inactive or inconclusive.
SMILES,HepG2 tox,TDP1 cell noCPT,TGFb SMAD3 inh,DT40 TDP1 CPT,IL-1B inflam inh,TDP1 block
COc1ccc(NC(=O)CCn2c(=O)c3cccn3c3cccnc32)c(OC)c1,3%,15µM*,-3%,?,.,8%
Cc1c(NC(=O)c2nn3c(C(F)(F)F)cc(-c4ccccc4)nc3c2Cl)c(=O)n(-c2ccccc2)n1C,-27%,?,5%,-2%,-51*,0%
CCc1ccccc1N1CCN(S(=O)(=O)c2ccc(F)c(C)c2)CC1,-8%,21µM*,-17%,?,-10,7%
COc1cccc(N2CCN(Cc3cc(=O)oc4cc(C)ccc34)CC2)c1,-30%,?,?,?,.,0%
CN(C(=O)c1cccs1)c1ccc(OCC(=O)N2CCC(C(N)=O)CC2)cc1,-4%,?,2%,?,24,0%
Cc1cc(=O)oc2cc(NC(=O)C(CCCN=C(N)N)NC(=O)OCc3ccccc3)ccc12 (configuration not stated),6%,-5%,22%,2%,1,.
Cc1nc(N2CCN(S(=O)(=O)c3ccccc3C#N)CC2)c2c(-c3ccccc3)csc2n1,-18%,13µM*,?,?,-28,0%
CCc1nnc(NC(=O)c2nc(S(=O)(=O)Cc3ccc(C)cc3)ncc2Cl)s1,-183%,21µM*,?,16µM*,-102*,3%
COc1ccc(-c2c(C#Cc3ccsc3)c3cc(-c4cccc5[nH]ccc45)ccc3n2C)cc1,5%,18µM*,13%,?,-15,2%
COc1ccc(C(=O)NC(=S)NC(C)C)cc1Br,-34%,?,?,?,0,-2%
O=C(O)CCC(=O)N1CCc2cc(S(=O)(=O)NCc3ccc(F)cc3)ccc21,-1%,-9%,2%,-5%,.,1%
Cc1cc(C(=O)CS(=O)(=O)c2ccc(F)cc2)cc(C)c1O,-14%,-7%,4%,19%,-4,.
CCN1CCN(C(=O)c2ccc(CSc3ccc(C)cc3)cc2)CC1,-20%,13µM*,-21%,?,-54*,-5%
COc1ccc(NC(=O)c2csnn2)cc1,4%,-24%,33%,2%,.,6%
OC(CN1CCN(c2ccccn2)CC1)Cn1c2ccccc2c2ccccc21 (configuration not stated),-21%,8.2µM*,-15%,15µM*,-5,8%
Cc1ccc(NN2C(=O)C=C(c3ccccc3)C2=O)cc1,-152%,7.3µM*,?,5.8µM*,-28,3%
CC(Sc1nnc(-c2cccnc2)n1C)C(=O)N1CCOCC1 (configuration not stated),-1%,0%,-1%,-4%,7,.
CN1CCN(c2nc(-c3ccccc3)nc(-c3ccccc3)c2C#N)CC1,-4%,?,10%,?,-96*,7%
COC(=O)[C@@]12C[C@@H](CC(=O)NCc3ccc(OC)c(OC)c3)C(=O)N(CCc3ccc(OC)c(OC)c3)C1=CCC(C)(C)C2,.,15µM*,.,16µM*,-28,.
Cc1cc(C)cc(Cn2c(C)c(C(=O)N(C)Cc3ccc(F)cc3)sc2=O)c1,-29%,?,?,?,-28,.
COc1ccc(C(=O)NCCCNC(=O)c2cccnc2)cc1OC,-5%,15%,-2%,4%,9,3%[0.0935 µM]
Cc1ccc(S(=O)(=O)c2cn(CC(=O)Nc3cccc(C)c3)c3cc4c(cc3c2=O)OCO4)cc1,9%,1%,-16%,3%,.,6%
O=C(Nc1ccccc1)c1ccc(CN2CCc3ccccc3C2)cc1,-18%,-30%,2%,-17%,-4,1%
O=C(Nc1ccn(CCCN2CCN(Cc3cccc4ccccc34)CC2)c(=O)n1)OCc1ccccc1,-71%,18µM*,?,16µM*,?,.
Nc1ncnc(Sc2ccccc2)c1[N+](=O)[O-],7%,-19%,-26%,-3%,-103*,-1%
SMILES,HepG2 tox,TDP1 cell noCPT,TGFb SMAD3 inh,DT40 TDP1 CPT,IL-1B inflam inh,TDP1 block
CNC(=S)N/N=C/c1cn(Cc2c(F)cccc2Cl)c2ccccc12,-4%,12µM*,6%,?,38,8%
CCOc1ccccc1NC(=O)C(C)n1nnc2sc3c(c2c1=O)CCCC3 (configuration not stated),2%,15µM*,-23%,?,.,5%
CC1(C)Cc2c(sc(NC(=O)C(=O)N3CCCC3)c2C#N)CO1,-38%,?,11%,?,-1,5%
C[C@]12C(=O)N(c3ccc(F)cc3)C(=O)N1[C@@H]1c3ccccc3OC[C@@H]1[C@H]2c1ccccc1,-2%,18µM*,1%,?,-10,.
CCOCCCNC(=O)c1cc(Cl)c(NC(=O)C2=C(C)OCCS2)cc1OC,-1%,12µM*,0%,?,-18,.
COc1ccc(NC(=O)Cn2c(=O)n(-c3ccc(C)cc3)c(=O)c3c2cnn3C)cc1,-11%,?,2%,-4%,.,3%
CC(C)Nc1nc(-c2ccccc2CO)c2sccc2n1,-32%,-16%,2%,?,-17,.
CCOC(=O)Cc1csc(/N=C/c2c(O)n(-c3ccc(C)c(C)c3)c(=O)c3ccccc23)n1,8%,?,17%,21µM*,-7,1%
COC(=O)[C@@]1(Cc2ccccc2)[C@H]2C(=O)N(C)C(=O)[C@H]2[C@H]2CN=C(SCc3ccc(Cl)cc3)N21,-37%,12µM*,?,13µM*,0,1%[56.1 µM]
CS(=O)(=O)N1CCC(C(=O)N2CCc3ccccc3C2)CC1,-12%,-2%,-9%,-3%,7,2%
